# The supplement of paper PMC9262897, “Low-cost anti-mycobacterial drug discovery using engineered E. coli” (Nature Communications, 2022)
# Where a name gives a salt, the structure may show the parent alone. ± gives the standard deviation of the averaged measurements.
# Assays:
# Test in all cases: growth (OD600 after 10 h); higher = more growth (less inhibition)
# [1] = tested on: E. coli TESEC Alr+ wild-type control; conditions: compound 0.1 mM; raw OD600 reference: median of DMSO wells 0.241, cell-free background 0.041
# Protocol: (§1)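 TESEC Mtb Alr E. coli, or the Alr+ wild-type control, in 384-well plates with Prestwick library compounds at 0.1 mM and 1% DMSO, across arabinose induction levels of 1E3 to 1E7 nM. Growth is read as OD600 after 10 h at 37 °C in triplicate biological replicates.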
# E. coli TESEC Mtb Alr [2] = conditions: compound 0.1 mM
# Protocol: as §1
# E. coli TESEC Mtb Asd = conditions: compound 0.1 mM
# Protocol: (§2)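 TESEC E. coli strains in which the native enzyme is deleted and replaced by arabinose-inducible Mtb Asd, DapB, CysH or TrpD, each grown in its selective medium. Strains were screened against the Prestwick library at 0.1 mM and 1% DMSO in 384-well format at low and high arabinose induction. Growth is read as OD600 after 10 h in triplicate.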
# E. coli TESEC Mtb DapB = conditions: compound 0.1 mM
# Protocol: as §2
# [3] = tested on: E. coli TESEC Alr+ wild-type control; conditions: compound 0.1 mM; raw OD600 reference: median of DMSO wells 0.49, cell-free background 0.052
# Protocol: (§3)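 TESEC Mtb Alr E. coli (ΔaraC ΔtolC ΔentC Δalr ΔdadX, arabinose-inducible Mtb Alr) or the Alr+ wild-type control strain, grown in defined M9-fructose medium without D-alanine in 96-well plates with Prestwick library compounds at 0.1 mM and 1% DMSO. Low Alr induction is 0.1 µM arabinose and high induction is 10 mM arabinose.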
# E. coli TESEC Mtb Alr [4] = conditions: compound 0.1 mM; remark: listed apart in the source
# Protocol: as §3
# [5] = arabinose 1000 nM, raw OD600 reference: median of DMSO wells 0.294, cell-free background 0.041
# [6] = arabinose 10000 nM, raw OD600 reference: median of DMSO wells 0.264, cell-free background 0.041
# [7] = arabinose 100000 nM, raw OD600 reference: median of DMSO wells 0.201, cell-free background 0.041
# [8] = arabinose 1000000 nM, raw OD600 reference: median of DMSO wells 0.193, cell-free background 0.041
# [9] = arabinose 10000000 nM, raw OD600 reference: median of DMSO wells 0.146, cell-free background 0.041
# [10] = arabinose induction (level): High, raw OD600 reference: median of DMSO wells 0.331, cell-free background 0.041
# [11] = arabinose induction (level): Low, raw OD600 reference: median of DMSO wells 0.417, cell-free background 0.041
# [12] = arabinose induction (level): High, raw OD600 reference: median of DMSO wells […], cell-free background 0.041
# [13] = arabinose induction (level): Low, raw OD600 reference: median of DMSO wells 0.227, cell-free background 0.041
# [14] = arabinose 100 nM, raw OD600 reference: median of DMSO wells 0.413, cell-free background 0.052
# [15] = arabinose 10000000 nM, raw OD600 reference: median of DMSO wells […], cell-free background 0.052
Compound,growth [1],growth (E. coli TESEC Mtb Alr [2]; [5]),growth (E. coli TESEC Mtb Alr [2]; [6]),growth (E. coli TESEC Mtb Alr [2]; [7]),growth (E. coli TESEC Mtb Alr [2]; [8]),growth (E. coli TESEC Mtb Alr [2]; [9]),growth (E. coli TESEC Mtb Asd; [10]),growth (E. coli TESEC Mtb Asd; [11]),growth (E. coli TESEC Mtb DapB; [12]),growth (E. coli TESEC Mtb DapB; [13]),growth [3],growth (E. coli TESEC Mtb Alr [4]; [14]),growth (E. coli TESEC Mtb Alr [4]; [15])
CCCc1nc2c(C)cc(-c3nc4ccccc4n3C)cc2n1Cc1ccc(-c2ccccc2C(=O)O)cc1 [Telmisartan],0.208 ± 0.0078,0.271 ± 0.02,0.291 ± 0.011,0.19 ± 0.016,0.228 ± 0.0023,0.156 ± 0.0075,0.2439 ± 0.00056,0.41 ± 0.024,0.273 ± 0.0084,0.307 ± 0.039,0.505 ± 0.043,0.283 ± 0.052,0.337 ± 0.018
CC(C)NCC(O)COc1cccc2[nH]ccc12 (stereo not drawn) [Pindolol],0.233 ± 0.0063,0.286 ± 0.024,0.271 ± 0.014,0.203 ± 0.0064,0.179 ± 0.0088,0.142 ± 0.00072,0.393 ± 0.0086,0.403 ± 0.021,0.201 ± 0.011,0.231 ± 0.048,0.474 ± 0.048,0.413 ± 0.0051,0.376 ± 0.013
NS(=O)(=O)Cc1noc2ccccc12 [Zonisamide],0.252 ± 0.013,0.301 ± 0.012,0.2543 ± 0.0014,0.203 ± 0.0022,0.19 ± 0.0041,0.139 ± 0.0077,0.296 ± 0.019,0.389 ± 0.02,0.201 ± 0.0092,0.234 ± 0.012,0.453 ± 0.018,0.406 ± 0.0079,0.353 ± 0.018
Nc1ncnc2c1ncn2C1OC(COP(=O)(O)O)C(O)C1O (stereo not drawn) [Adenosine 5'-monophosphate monohydrate],0.26 ± 0.015,0.32 ± 0.013,0.2658 ± 0.0011,0.237 ± 0.021,0.175 ± 0.0094,0.15 ± 0.0046,0.276 ± 0.078,0.336 ± 0.058,0.214 ± 0.0055,0.25 ± 0.071,0.569 ± 0.09,0.374 ± 0.033,0.363 ± 0.013
CCCNC(C)C(=O)Nc1ccccc1C (stereo not drawn) [Prilocaine hydrochloride],0.234 ± 0.0054,0.275 ± 0.011,0.264 ± 0.0046,0.1867 ± 0.0018,0.167 ± 0.0054,0.136 ± 0.0076,0.322 ± 0.093,0.408 ± 0.031,0.1776 ± 0.0016,0.209 ± 0.023,0.493 ± 0.068,0.427 ± 0.012,0.333 ± 0.008
NNCCc1ccccc1 [Phenelzine sulfate],0.221 ± 0.0075,0.285 ± 0.015,0.261 ± 0.0056,0.187 ± 0.0033,0.0977 ± 0.0084,0.135 ± 0.0098,0.389 ± 0.044,0.4 ± 0.024,0.191 ± 0.012,0.249 ± 0.056,0.399 ± 0.017,0.0532 ± 0.007,0.0708 ± 0.0023
C[C@@H]1C[C@H]2[C@@H]3C[C@H](F)C4=CC(=O)C=C[C@]4(C)[C@@]3(Cl)[C@@H](O)C[C@]2(C)[C@H]1C(=O)COC(=O)C(C)(C)C [Clocortolone pivalate],0.24 ± 0.0038,0.307 ± 0.0044,0.29 ± 0.013,0.206 ± 0.031,0.2 ± 0.027,0.151 ± 0.0033,0.198 ± 0.0099,0.322 ± 0.059,0.21 ± 0.0076,0.254 ± 0.0078,0.477 ± 0.013,0.433 ± 0.0058,0.377 ± 0.017
COc1ccc2c(c1)C(=O)N(CCc1ccc(S(=O)(=O)NC(=O)NC3CCCCC3)cc1)C(=O)C2(C)C [Gliquidone],0.06 ± 0.018,0.0483 ± 0.0024,0.04083 ± 0.00021,0.0728 ± 0.0039,0.0491 ± 0.00068,0.119 ± 0.0032,0.126 ± 0.027,0.0965 ± 0.065,0.157 ± 0.015,0.173 ± 0.0091,0.0675 ± 0.001,0.108 ± 0.046,0.116 ± 0.0081
CN1CCN(C2=Nc3cc(Cl)ccc3Nc3ccccc32)CC1 [Clozapine],0.156 ± 0.008,0.206 ± 0.0044,0.242 ± 0.0072,0.178 ± 0.011,0.1 ± 0.0026,0.154 ± 0.0034,0.143 ± 0.018,0.293 ± 0.0055,0.17 ± 0.0049,0.205 ± 0.0082,0.502 ± 0.044,0.41 ± 0.0084,0.32 ± 0.011
CSc1ccc2c(c1)N(CCC1CCCCN1C)c1ccccc1S2 (stereo not drawn) [Thioridazine hydrochloride],0.04013 ± 0.00015,0.0427 ± 0.0046,0.0393 ± 0.00064,0.04037 ± 0.00031,0.03907 ± 0.00012,0.04007 ± 5.8e-05,0.0505 ± 0.0013,0.0523 ± 0.0022,0.04803 ± 0.00029,0.0782 ± 0.052,0.0484 ± 0.00036,0.178 ± 0.21,0.05103 ± 0.00015
COc1cccc2c1C(=O)c1c(O)c3c(c(O)c1C2=O)C[C@@](O)(C(=O)CO)C[C@@H]3O[C@H]1C[C@H](N)[C@@H](O)[C@H](C)O1 [Epirubicin hydrochloride],0.04433 ± 0.00032,0.0453 ± 0.0011,0.04623 ± 0.00032,0.0469 ± 0.0005,0.0457 ± 0.00068,0.0453 ± 0.0005,0.068 ± 0.0071,0.0576 ± 0.0035,0.0567 ± 0.0034,0.0562 ± 0.0015,0.0592 ± 0.0032,0.0587 ± 0.0013,0.0582 ± 0.00053
CC(=O)Oc1ccc(C(c2ccc(OC(C)=O)cc2)c2ccccn2)cc1 [Bisacodyl],0.202 ± 0.0032,0.245 ± 0.018,0.289 ± 0.016,0.219 ± 0.031,0.201 ± 0.0038,0.168 ± 0.0065,0.354 ± 0.011,0.24 ± 0.028,0.19 ± 0.011,0.2324 ± 0.0015,0.5 ± 0.016,0.39 ± 0.0062,0.39 ± 0.0069
C(=C\c1ccccc1)/CN1CCN(C(c2ccccc2)c2ccccc2)CC1 [Cinnarizine],0.202 ± 0.0048,0.246 ± 0.015,0.251 ± 0.014,0.18 ± 0.011,0.147 ± 0.0054,0.149 ± 0.0039,0.277 ± 0.079,0.395 ± 0.02,0.205 ± 0.011,0.223 ± 0.019,0.539 ± 0.055,0.431 ± 0.0055,0.375 ± 0.0072
CNCCc1ccccn1 [Betahistine mesylate],0.251 ± 0.0026,0.302 ± 0.006,0.269 ± 0.0066,0.243 ± 0.047,0.182 ± 0.0047,0.164 ± 0.005,0.299 ± 0.087,0.4 ± 0.042,0.217 ± 0.025,0.25 ± 0.017,0.557 ± 0.1,0.408 ± 0.014,0.319 ± 0.025
NC(=O)c1cnccn1 [Pyrazinamide],0.244 ± 0.0055,0.284 ± 0.01,0.267 ± 0.0063,0.208 ± 0.03,0.185 ± 0.007,0.14 ± 0.0018,0.289 ± 0.057,0.382 ± 0.11,0.195 ± 0.029,0.209 ± 0.019,0.538 ± 0.071,0.421 ± 0.013,0.366 ± 0.015
O=C(OCCOCCO)c1ccccc1Nc1cccc(C(F)(F)F)c1 [Etofenamate],0.0458 ± 0.00036,0.0491 ± 0.0032,0.0483 ± 0.00084,0.049 ± 0.0019,0.0472 ± 0.002,0.0499 ± 0.0013,0.0525 ± 0.0012,0.0509 ± 0.0012,0.0997 ± 0.078,0.0543 ± 0.0018,0.0535 ± 0.0025,0.185 ± 0.19,0.0516 ± 0.0022
